Potency data for 35 molecules are collected here from PubChem BioAssay AID489012 (National Center for Advancing Translational Sciences (NCATS), 2010).

Molecules are shown by their SMILES. Records with an inconclusive call do not appear. Where a call stands in place of a potency, no number is given. Active and inactive are the calls of the source. Calls follow the shape of the dose curve; as a rule, active = well fitted activation curve with a large enough effect; inconclusive = small, poorly fitted or top-dose-only effect; inactive = no such curve, though single readings can be large or run the other way.
Potency is read from the fitted curve at half-maximal effect.

Relaxin receptor 1 (Homo sapiens), sequence (Q9HBX9 whole entry, looked up): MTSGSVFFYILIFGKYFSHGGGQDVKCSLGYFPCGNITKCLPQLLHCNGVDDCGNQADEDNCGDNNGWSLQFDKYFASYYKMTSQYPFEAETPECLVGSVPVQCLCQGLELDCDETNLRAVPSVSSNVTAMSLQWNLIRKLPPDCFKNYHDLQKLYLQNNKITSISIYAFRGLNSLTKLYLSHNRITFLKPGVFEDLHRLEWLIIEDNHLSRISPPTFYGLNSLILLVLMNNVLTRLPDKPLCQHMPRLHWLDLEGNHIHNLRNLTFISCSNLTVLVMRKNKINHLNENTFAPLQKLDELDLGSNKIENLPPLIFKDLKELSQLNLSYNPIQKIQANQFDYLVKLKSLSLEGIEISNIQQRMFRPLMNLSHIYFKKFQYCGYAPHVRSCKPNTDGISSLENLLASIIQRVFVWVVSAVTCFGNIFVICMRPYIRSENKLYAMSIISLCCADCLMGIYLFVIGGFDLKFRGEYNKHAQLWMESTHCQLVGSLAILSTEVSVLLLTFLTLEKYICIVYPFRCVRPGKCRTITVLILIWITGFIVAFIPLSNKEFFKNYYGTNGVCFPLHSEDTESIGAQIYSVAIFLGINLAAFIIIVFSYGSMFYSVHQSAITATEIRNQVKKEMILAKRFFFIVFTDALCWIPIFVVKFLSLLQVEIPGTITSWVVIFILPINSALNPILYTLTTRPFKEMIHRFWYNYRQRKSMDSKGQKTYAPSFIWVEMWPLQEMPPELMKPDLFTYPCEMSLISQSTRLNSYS

The experiment addresses Relaxin receptor 1 (Homo sapiens) (UniProt Q9HBX9). Kind of experiment: qHTS Assay for Agonists of the Relaxin Receptor RXFP1: RXFP1 Hit Validation. Also: nearly all actives have a fitted effect of over 65% in size.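 As to activation: cAMP rise lowers the TR-FRET signal in lysed cells with PDE4 inhibitor present.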 The note with it: HEK293T-RXFP1 cAMP TR-FRET, 30 min; series mostly up to 115 µM.
Consider `CCOC(=O)c1sc(=NC(=O)c2ccc(S(=O)(=O)N(C)c3ccccc3)cc2)n(C)c1C`, for which the Potency was 19.4 µM (active).

Consider `CN(C)CCCn1c(SCC(=O)Nc2nc(-c3cccc(Br)c3)cs2)nc2ccccc2c1=O`, for which the Potency entry was “inactive”. With `O=C(Nc1ccccc1C(=O)NCCN1CCOCC1)c1ccco1`, the Potency result is “inactive”. For the molecule `CCN(CC)CCCCCC(=O)Nc1ccccc1C(=O)Nc1ccccc1`, the Potency entry is “inactive”. As to `COCCNC(=O)C(OC(=O)c1nsc(Cl)c1Cl)C(C)C` (stereo not given), the Potency entry is “inactive”.

Regarding `CCOP1(=O)OCC2OC(n3cnc4c(N)ncnc43)C(O)C2O1` (stereo not given), the Potency was 6.91 µM (active). Then `O=C(O)CCNc1ccc(NCCC(=O)O)c2c1C(=O)c1ccccc1C2=O`, with “inactive”. Consider `CCc1cc2cc3c(cc2nc1SCC(=O)Nc1nccs1)OCO3`, for which the Potency was 17.3 µM (active). With `O=C(O)c1cccc(CSc2nnc(Cc3ccccc3)o2)c1`, the Potency result was “inactive”. The value for `COc1ccccc1CNS(=O)(=O)c1cc(CN2C(=O)c3cccnc3C2=O)ccc1OC` was 30.9 µM (active); that for `COC(=O)c1nc2ccc(N3CCOCC3)cc2c(C)c1C(=O)OC` was 34.6 µM (active). Take `NC(=S)c1cc2ccc(O)cc2oc1=O`: the Potency is 7.74 µM (active). On to `CCOC(=O)CNC(=O)CSc1ccc2nnc(-c3cccnc3)n2n1`, for which the Potency entry was “inactive”. With `Cn1c(N)c(C(=O)CSc2nn(-c3ccc(F)cc3)c(=S)s2)c(=O)n(C)c1=O`, the Potency was 21.8 µM (active). For `COc1cc(-c2nnc(SCC(=O)N(C)C3CCS(=O)(=O)C3)o2)cc(OC)c1OC` (stereo not given), the Potency entry was “inactive”. Turning to `Cc1ccc2cc(CN(C(=O)c3cccs3)c3ccccc3)c(=O)[nH]c2c1`, the Potency entry was “inactive”.

`O=C(O)c1ccc(CN2C(=O)c3ccc(C(=O)O)cc3C2=O)cc1`: the Potency result was “inactive”. As for `O=C(Nc1ccccc1C(=O)N1CCCCC1)c1ccco1`, the Potency result is “inactive”.

For the molecule `COc1ccccc1NC(=O)c1sc2nc3n(c(=O)c2c1C)CCC3`, the Potency result is “inactive”. As for `N#C/C(=C\c1c(N2CCC(C(N)=O)CC2)nc2ccccn2c1=O)C(=O)NC1CCCCC1`, the Potency result was “inactive”. With `Cc1cccc(C(=O)Nc2ccccc2C(=O)NCc2ccco2)c1`, the Potency result is “inactive”. On to `O=C(Nc1ccccc1C(=O)NCCc1ccc(O)cc1)c1ccco1`, for which the Potency result was “inactive”. As for `CC(C)(C)C(=O)Nc1ccccc1C(=O)NCc1ccco1`, the Potency entry was “inactive”. Then `COc1cc(Cl)c(C)cc1NC(=O)c1ccc2c(c1)OCO2`, with “inactive”.

For the molecule `CC[n+]1ccc(/C=C/c2ccc(N(C)C)cc2)c2ccccc21`, the Potency entry is “inactive”. For the molecule `c1ccc(-c2nnc(-c3ccccn3)c(-c3ccccn3)n2)nc1`, the Potency entry was “inactive”. For `COc1ccc(/C=C2/SC(=O)N(CCC(=O)Nc3ccc(C)cc3)C2=O)cc1OC`, the Potency entry is “inactive”. As to `CCc1ccc2n(-c3ccc(OC)cc3)c([S-])c(C(=O)Nc3cc(C)cc(C)c3)[n+]2c1`, the Potency is 24.5 µM (active). `CN(CC(=O)Nc1ccccc1Cl)C(=O)COC(=O)Cc1c(F)cccc1Cl`: the Potency entry is “inactive”. For the molecule `CCN(CC)S(=O)(=O)c1ccc(N2CCOCC2)c(NC(=O)c2cc([N+](=O)[O-])ccc2Cl)c1`, the Potency result was “inactive”. On to `CC(C(=O)Nc1cccnc1)n1cc([N+](=O)[O-])cn1` (stereo not given), for which the Potency result is “inactive”. The value for `O=C1CN(c2nc3ccccc3n3cnnc23)CC(=O)N1CCc1ccccc1` was “inactive”.

Turning to `NC(=O)c1ccccc1NC(=O)CC12CC3CC(CC(C3)C1)C2`, the Potency result was “inactive”.

For `Cc1ccc(C(=O)Nc2ccccc2C(N)=O)o1`, the Potency result was “inactive”. With `CCN(CC)C(=O)c1cc(Cl)ccc1NC(=O)c1ccco1`, the Potency entry was “inactive”.
